A selection: hits, their analogues and other compounds. The true share with any hit is near 19%.
Pf growth 96h = P. falciparum growth inhibition at 96 hours | P. falciparum luciferase reporter growth, 96 h | Potency, µM (highest dose often 28.7 µM), inactives show at the highest dose activity change, negative = inhibition, usual class: inhibitors | actives 6.9% (n = 320,000) | AID 504834; note: potency is the fitted concentration of half-maximal effect; % is set by controls: 0 for no effect and ±100 for the full control effect
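P. falciparum expressing integrated firefly luciferase grown in erythrocytes (2% hematocrit, 0.05% parasitemia final) with compounds for 96 hours at 37 C, 5% CO2. Growth inhibition read as loss of luminescence after adding luciferase detection reagent.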
Lassa entry inh = blocks Lassa virus binding to or entry into cells. Lassa virus pseudotype entry inhibition, cell reporter. actives 1.2% (n = 300,000). Potency, µM (highest dose often 37.9 µM), for inactives: top-dose activity change, negative = inhibition, usual class: inhibitors; calls by dose curve; tested in HEK293 cells; note: potency is the fitted concentration of half-maximal effect; % is set by controls: 0 for no effect and ±100 for the full control effect; nearly all actives have a fitted effect of over 50% in size
Cycloheximide cs = counter-screen hit for Shiga toxin inhibitors, cycloheximide; cell reporter, cycloheximide protein synthesis inhibition counterscreen; max response, %; actives 12% (n = 300,000); in the data active = max response mostly above about 13%, no sharp cut-off; inactive = mostly below about 14%; note: read at 38.3 µM for the half of the compounds with a filed dose; 0% is about no effect
Shiga inhibitor = blocks Shiga toxin action in Vero cells; Vero cells, Shiga toxin protein synthesis inhibition reporter; actives 9.2% (n = 290,000); inhibition, % at 38.7 µM; in the data active = inhibition mostly above about 28%, no sharp cut-off; inactive = mostly below about 43%; note: 0% is about no effect
MARV entry inh = Marburg virus entry inhibition | Marburg virus pseudotyped entry inhibition, cell reporter | AID 540276 | Potency, µM (titrated, usually from 37.8 µM), for the others: top-dose activity change, negative = inhibition, actives largely listed as inhibitors | actives 1.8% (n = 300,000); calls by dose curve; tested in HEK293 cells; note: potency is the fitted concentration of half-maximal effect; % is set by controls: 0 for no effect and ±100 for the full control effect
Pf growth 48h = P. falciparum growth inhibition at 48 hours (one generation). P. falciparum luciferase growth in erythrocytes, 48 h. Potency, µM (top dose mostly 28.7 µM), without a hit: top-dose activity change, negative = inhibition, usual class: inhibitors. actives 5.9% (n = 310,000). AID 504832; note: potency is the fitted concentration of half-maximal effect; % is set by controls: 0 for no effect and ±100 for the full control effect
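In quantitative HTS format, infected erythrocytes bearing luciferase-reporter parasites were treated for a single generation at 37 C. Luminescence after adding detection reagent served as the growth measure.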
Numbers without * were called inactive; u = inconclusive; x = no result given; [ ] = another dose, or the depositor's remark. Unless noted, calls come from the whole dose curve; as a rule, active = well fitted inhibition curve with a large enough effect; inconclusive = small, poorly fitted or top-dose-only effect, or another doubt; inactive = no such curve, though single readings can be large or run the other way.

SMILES	Pf growth 96h	Lassa entry inh	Cycloheximide cs	Shiga inhibitor	MARV entry inh	Pf growth 48h
COc1cccc(/C=C2/SC(=S)N(CCCC(=O)Nc3ccc(O)cc3)C2=O)c1	u	x	27*	44*	x	u
CC(=O)Nc1cccc(C(=O)OCC(=O)c2ccccc2Cl)c1	107%	21%	35*	125*	12%[46.1 µM]	191%
COc1ccc(NC(=O)Nc2ccccc2)cc1S(=O)(=O)N1CCCCC1	-8%	u	19	21	-19%[46.1 µM]	u
COc1cccc(-c2sc3ccc(OC)cc3c2-c2cc(F)cc(OC)c2)c1	2.9µM*	x	x	x	x	u
N#CC1=C(N)Oc2c(ccc3ccccc23)C1c1ccsc1 (stereo not drawn)	225%	-28%	20*	57*	u	48%
Cc1cc(C)nc(SC2=CS(=O)(=O)c3ccccc32)n1	-25%	u	8	14	4.5µM*	u
O=C(NC1CCCCC1)C1CC(=O)N(c2ccc(Cl)cc2)C1 (stereo not drawn)	-11%	x	0	11	x	x
CCCCc1ccc(S(=O)(=O)N/N=C(/C)c2ccncc2)cc1	-20%	-4%	3	-6	0%	4%
CCOC(=O)c1cc(=O)cc(C(=O)OCC)o1	x	u	-4	-11	7%[46.1 µM]	17%
CN1CCN(c2ccc(S(=O)(=O)N3CCCCC3)cc2NC(=O)/C=C/c2ccc(OC(F)F)cc2)CC1	7.4µM*	u	x	x	u	9.3µM*
Cc1ccc(C2C(C(=O)c3cccs3)=C(O)C(=O)N2c2nnc(C)s2)cc1 (stereo not drawn)	u	21%	8	4	30%[46.1 µM]	8%
CCn1c(CNc2cccc(C(F)(F)F)c2)n[nH]c1=S	34%	x	-2	-5	x	5%
O=S(=O)(Nc1nc2ccccc2nc1Nc1cccc(S(=O)(=O)N2CCCCC2)c1)c1ccccc1	2.1µM*	u	-4	-5	u	8.3µM*
O=C1NC(=S)S/C1=C\C=C\c1ccc([N+](=O)[O-])o1	0.29µM*	u	80*	92*	u	0.29µM*
Fc1ccc(C2CCCCN2Cc2nc(CC3CC3)no2)cc1 (stereo not drawn)	u	13%	-1	8	-21%[46.1 µM]	-10%
Cc1cc(C)c2c(CN(C)Cc3ccccc3)cc(=O)oc2c1	x	10µM*	x	x	x	x
CC1=NNC(=O)C1CCC(=O)N/N=C/c1ccc(Cl)cc1Cl (stereo not drawn)	5%	x	-4	18	x	27%
Cc1ccnc(NC(=O)c2ccc([N+](=O)[O-])o2)c1	u	u	68*	133*	u	3%
CCC(=O)Nc1cccc2ccccc12	28%	19%	-4	-3	2%[46.1 µM]	20%
CCc1cc(CNC(=O)CCc2nnc(Cc3cccc(C)c3)o2)on1	28%	u	8	71*	-4%[46.1 µM]	40%
CC1=C(/C=C/C(=C/C=C/C(C)=C/C(=O)O)c2ccc(C)cc2)C(C)(C)CCC1	x	x	61*	91*	x	x
COc1ccc(-n2cc(-c3ccccc3)[nH]c2=S)cc1	u	-26%	12	13	3%	28%
Nc1ccc2nc(-c3cc(Cl)c(N)c(Cl)c3)[nH]c2c1	u	7%	36*	64*	u	2.9µM*
O=C(CNc1cccc2ccccc12)N/N=C/c1ccc[nH]1	-3%	u	-1	26	u	9%
COc1ccc(OCC(O)CN(C2CCCCC2)C2CCCCC2)cc1 (stereo not drawn)	5.9µM*	15µM*	1	-2	u	u
SMILES	Pf growth 96h	Lassa entry inh	Cycloheximide cs	Shiga inhibitor	MARV entry inh	Pf growth 48h
COc1cc2[nH]c(=S)nc(NCCc3ccc(C)cc3)c2cc1OC	8%	-12%	-1	-5	-16%	2.6µM*
COc1ccc(NC(=O)c2ccc3c(=O)n4c(nc3c2)CCCCC4)cc1	5%	u	21*	29	15%[46.1 µM]	0%
Cc1cccc(CCNC(=O)c2cc(S(=O)(=O)N3CCOCC3)cn2C)c1	u	x	0	5	x	8%
COC(=O)CN(n1cnnc1)S(=O)(=O)c1ccc(C)cc1	x	3%	10	-3	3%	12%
COc1cc(C(=O)OCC(=O)Nc2ccc(N3CCOCC3)cc2)ccc1OCC(C)C	6%	-2%	x	x	-12%[46.1 µM]	-16%
CCOC(=O)N1CCc2c(sc3c2C(=O)NC(c2ccccc2)N3)C1 (stereo not drawn)	-50%	u	-1	-4	3.2µM*	-3%
O=C(Nc1cccc2cccnc12)OCc1ccccc1	x	x	30*	50	x	x
O=C(O)CC(NNC(=O)c1ccccc1)C(=O)Nc1cccc([N+](=O)[O-])c1 (stereo not drawn)	13%	x	23*	72*	x	15%
CCCCN(C(=O)c1cnc(C)cn1)c1c(N)n(CCC)c(=O)[nH]c1=O	-4%	x	x	x	x	1%
CC(C)S(=O)(=O)c1ccc(C(=O)Nc2ccc(F)cc2F)cn1	37%	-14%	-2	-4	u	6%
COc1ccc(N2CCC(CNC(=S)Nc3c(C)cc(C)cc3C)C2)cc1 (stereo not drawn)	u	x	6	14	x	12µM*
Cc1cccc(Nc2ccc(C(=O)N3CCOCC3)cn2)c1	u	u	46*	66*	-19%[46.1 µM]	-4%
NC(=O)c1cc(N2C(=O)C=CC2=O)ccc1Cl	0%	-13%[14.3 µM]	20	-2	11%	2.3µM*
O=C(O)CSCC(=O)Nc1ccc(Br)c(C(F)(F)F)c1	132%	22%	-2	4	-12%[14.2 µM]	-8%
CCn1c2ccccc2c2cc(NC(=O)C(C)Oc3ccc(OC)cc3)ccc21 (stereo not drawn)	5.9µM*	-11%	1	-3	u	u
O=C1C2C3C=CC(C4CC34)C2C(=O)N1/N=C/c1ccc([N+](=O)[O-])o1 (stereo not drawn)	-30%	u	22*	16	u	-38%
Cc1cc(NCCCN2CCOCC2)n2ncc(-c3ccc(Cl)cc3)c2n1	22%	u	22*	59	-20%	39%
CC(=O)c1ccc(NC(=S)NC2CCCC(C)C2C)cc1 (stereo not drawn)	3%	-15%	17*	48*	10%[46.1 µM]	13%[5.75 µM]
CC(Oc1ccccc1)C(=O)Nc1nc(-c2ccncc2)cs1 (stereo not drawn)	-31%	x	x	x	x	-27%
COc1ccccc1N1CCN(S(C)(=O)=O)CC1	37%	8%	12	12	26%	x
CN(C)S(=O)(=O)c1cccc(NC(=O)CCNC(=O)c2ccccc2Cl)c1	-47%	21%	6	3	4%	-14%
Cc1cccc(C)c1OCc1cc(C(=O)N2CCN(c3ccccc3)CC2C)no1 (stereo not drawn)	23%	u	16*	26	13µM*	6%
O=c1nc2ccccn2c2ccc(S(=O)(=O)N3CCCCC3)cc12	6.6µM*	-8%	-2	-8	1%[46.1 µM]	5.9µM*
